Compound activity (PubChem BioAssay)
A selection: hits, their analogues and other compounds. The true share with any hit is near 20%.
Pf growth 96h = Primary qHTS for delayed death inhibitors of the malarial parasite plastid, 96 hour incubation | P. falciparum luciferase reporter growth, 96 h | Potency, µM (highest dose often 28.7 µM), hits mostly inhibitors | 6.9% of 320,000 active | AID 504834, 2011
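Infected RBCs, 2% Hct / 0.05% parasitemia final; luciferase-reporter P. falciparum; cpd 96 h, 37 C, 5% CO2; luciferase detection reagent; luminescence.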
Shiga inhibitor = A qHTS for Small Molecule Inhibitors of Shiga Toxin; inhibition, % at 38.7 µM; Vero cells, Shiga toxin protein synthesis inhibition reporter; 9.2% of 290,000 active; in the data active = inhibition mostly above about 28%, no sharp cut-off; inactive = mostly below about 43%
Pf growth 48h = Primary qHTS for delayed death inhibitors of the malarial parasite plastid, 48 hour incubation. P. falciparum luciferase growth in erythrocytes, 48 h. Potency, µM (titrated, usually from 28.7 µM), most hits filed as inhibitors. 5.9% of 310,000 active. AID 504832, 2011
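Luciferase-expressing parasites in RBCs, 2% Hct / 0.1% parasitemia final; RPMI 1640 + 0.5% Albumax; 37 C, 5% CO2, one generation; luminescence read-out, lower signal = inhibition.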
CHX counter = Cycloheximide Counterscreen for Small Molecule Inhibitors of Shiga Toxin | AID 2314, 2010 | max response, % | cell reporter, cycloheximide protein synthesis inhibition counterscreen | 12% of 300,000 active; in the data active = max response mostly above about 13%, no sharp cut-off; inactive = mostly below about 14%; also: read at 38.3 µM for the half of the compounds with a filed dose
HCMV antiviral = qHTS Assay for inhibitors of the human cytomegalovirus (HCMV); HFF cells, HCMV-luciferase reporter, 72 h; active compounds read low; activity change, negative = inhibition, % at 57.5 µM; 4.5% of 410,000 active; in the data active = activity change below about -60%; inconclusive = no clear call, values can overlap the other calls; inactive = above about -39%
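Inhibition of viral replication was scored as loss of reporter luminescence in HFFs infected with HCMV-luciferase (MOI 1 PFU/cell) for 72 h; compounds tested at 2 doses, normalized to buffer and Salinomycin controls.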
Each line names hits and unclear results; the compound was inactive in the other large screens; ! = repeats disagree. Unless noted, calls follow the shape of the dose curve; as a rule, active = well fitted inhibition curve with a large enough effect; inconclusive = small, poorly fitted or top-dose-only effect, or another doubt; inactive = no such curve, though single readings can be large or run the other way.

Nc1c(-c2ccccc2)cnn1-c1cccc(C(F)(F)F)c1	Shiga inhibitor 83, CHX counter 68, HCMV antiviral -106
COc1ccc(NC(=O)c2c(N)cnn2C)cc1	Pf growth 96h inconclusive, CHX counter 18
COc1cccc(C(=O)Nc2nnc(-c3ccccc3)s2)c1OC	Shiga inhibitor 41, CHX counter 43
COc1cc(C(=O)NCC(=O)N/N=C/c2ccc(OC(=O)c3ccco3)cc2)cc(OC)c1OC	Pf growth 96h inconclusive
CCS(=O)(=O)N1Cc2ccccc2CC1C(=O)Nc1nc2ccccc2s1 (stereo unspecified)	Shiga inhibitor active, CHX counter 43, HCMV antiviral inconclusive
O=C(COC(=O)c1ccccc1O)NCCC1=CCCCC1	Shiga inhibitor 90, CHX counter 47
Cc1cc(F)ccc1NC(=O)C1CCCN(C(=O)c2cnn(-c3ccccc3)c2-n2cccc2)C1 (stereo unspecified)	none (no result: Pf growth 96h, Shiga inhibitor, Pf growth 48h, CHX counter)
N#C/C(=N\Nc1cccc([N+](=O)[O-])c1)C(=O)c1ccc(Br)cc1	Pf growth 96h inconclusive, Pf growth 48h inconclusive, HCMV antiviral -101
CCN(CC)S(=O)(=O)c1ccc(-c2nnc(SCC(=O)N3CCc4ccccc43)o2)cc1	HCMV antiviral -87 (no result: Pf growth 96h)
Cn1c(=O)[nH]c(=O)c2c1nc1n(CCO)c(-c3ccccc3)cn21	none (no result: Pf growth 96h, Shiga inhibitor, Pf growth 48h, CHX counter)
Cc1noc(/C=C/N(C)C)c1S(=O)(=O)N1CCCC(C(=O)NCc2ccc(Cl)cc2)C1 (stereo unspecified)	Pf growth 96h inconclusive, Pf growth 48h inconclusive
OC(CN1CCN(C(c2ccccc2)c2ccccc2)CC1)c1ccccc1 (stereo unspecified)	Pf growth 96h inconclusive, Pf growth 48h 9.3µM (no result: HCMV antiviral)
CCCc1ccc2oc(C(=O)N3CCNC(=O)C3CC(=O)OC)c(C)c2c1 (stereo unspecified)	CHX counter 19
Nc1c(-c2nc(-c3ccc4c(c3)OCO4)cs2)c2ccccn2c1C(=O)c1ccc(Cl)cc1	none (no result: Pf growth 96h, Shiga inhibitor, Pf growth 48h, CHX counter)
O=C(CSc1nncc(=O)[nH]1)NC1CCCCC1	Pf growth 96h 3.7µM
COc1cc2c(cc1CC=C(C)C)C(=O)C[C@@H](c1ccc(O)cc1)O2	none (no result: Pf growth 96h, Pf growth 48h, HCMV antiviral)
COc1ccc(C(=O)/C=C/C(=O)N(Cc2ccccc2)C(C(=O)NC2CCCCC2)c2ccncc2)c(O)c1 (stereo unspecified)	Pf growth 48h inconclusive, HCMV antiviral inconclusive
Cc1c(C(=O)Nc2ccc(Cc3ccncc3)cc2)cccc1[N+](=O)[O-]	Pf growth 48h inconclusive, HCMV antiviral -79
CN1CCN(CC(=O)Nc2nc(-c3ccccc3)cs2)CC1	none
O=C(Cn1cc[n+](Cc2ccccc2)c1)c1ccc([N+](=O)[O-])cc1	Pf growth 48h inconclusive, HCMV antiviral inconclusive
Cc1ccc(C(=O)N/N=C/c2ccc(-c3ccccc3[N+](=O)[O-])o2)cn1	CHX counter 18.8, HCMV antiviral -64.4
C#CCCC[C@@H](/C=C/C(=O)OCC)NC(=O)C(F)(F)F	none (no result: Pf growth 96h, Shiga inhibitor, Pf growth 48h, CHX counter)
Cc1ccccc1OCC(O)CN1CCN(CCN2C(=O)c3cccc4cccc(c34)C2=O)CC1 (stereo unspecified)	Pf growth 96h inconclusive, HCMV antiviral inconclusive
Cc1ccccc1NC(=S)NCc1ccco1	Pf growth 96h 0.329µM
CCCN(CC(=O)Nc1ccccc1OC)C(=O)CCC(=O)c1ccc(Cl)s1	Pf growth 96h inconclusive, Pf growth 48h inconclusive (no result: Shiga inhibitor, CHX counter)
CSc1nnc(-c2cccs2)n1C	none
O=C(CN1C2=NCCCN2c2ccccc21)c1ccc(Cl)cc1Cl	Pf growth 48h 0.37µM
c1cncc(-c2nnc(-c3cccnc3)nn2)c1	Pf growth 96h inconclusive, Pf growth 48h 2.6µM
Cc1ccccc1CN1CCCN(CC(=O)Nc2c(C)cccc2C)S1(=O)=O	none (no result: Pf growth 96h, Shiga inhibitor, Pf growth 48h, CHX counter)
CC(=O)Nc1ccc(NCc2ccc(C)s2)cc1	Pf growth 96h inconclusive, Shiga inhibitor 49.6, CHX counter 20.5
C/C(NCCN1CCOCC1)=C(\C#N)C(N)=O	Pf growth 96h 1.7µM
COc1ccc(OC)c(NC(=O)CCCSc2ccccc2)c1	Pf growth 48h inconclusive
N#C/C(=C\c1cn(-c2ccccc2)nc1-c1cccnc1)c1nnc2n1CCCCC2	Pf growth 96h 8.3µM, HCMV antiviral inconclusive (no result: Pf growth 48h)
CC(C)CCN(Cc1ccco1)C(=O)Cn1ncc2c([nH]c3ccccc32)c1=O	none (no result: Pf growth 96h, Shiga inhibitor, Pf growth 48h, CHX counter)
CC(CCc1ccco1)NC(=O)CSc1cc(=O)n(C)c2ccccc12 (stereo unspecified)	Pf growth 96h 4.1µM
Cc1cccc(OCC(=O)NC2CCCC2)c1	Pf growth 96h inconclusive
COc1ccc(C(C(=O)NC(C)(C)C)N(C(=O)CCC(=O)Nc2cc(C)on2)c2cccc(F)c2)cc1 (stereo unspecified)	Pf growth 48h inconclusive
COc1ccc(/C=C(/C#N)C(=O)Nc2cccc([N+](=O)[O-])c2)cc1C(=O)O	HCMV antiviral -102
O=C(CN1C(=O)NC(Cc2ccccc2)C1=O)Nc1ccc(OC(F)F)cc1 (stereo unspecified)	Pf growth 96h 13µM (no result: Shiga inhibitor, CHX counter)
CC1(C)S[C@@H]2[C@H](NC(=O)[C@@H](N)c3ccccc3)C(=O)N2[C@H]1C(=O)O[C@H]1OC(=O)c2ccccc21	Pf growth 96h inconclusive (no result: Shiga inhibitor, CHX counter, HCMV antiviral)
COCCNC(=O)C1CCCN(Cc2ccc(C)cc2)CC1 (stereo unspecified)	none (no result: Pf growth 96h, Shiga inhibitor, Pf growth 48h, CHX counter)
Cc1cc2oc(=O)cc(CSc3nnc(-c4cccs4)o3)c2cc1C(C)C	Pf growth 96h inconclusive, Pf growth 48h 8.3µM, CHX counter 11
CC(NC(=O)CCc1nnc(CCCc2ccccc2)o1)c1ccccc1 (stereo unspecified)	Shiga inhibitor 94, CHX counter 29
NC(=O)c1nn(-c2ccccc2)nc1NC(=O)CN1CCCC1	HCMV antiviral inconclusive
O=C(CN1C(=O)S/C(=C\c2ccc(O)cc2)C1=O)c1ccccc1	Pf growth 96h inconclusive, Shiga inhibitor 20, CHX counter 36, HCMV antiviral inconclusive
CCOc1ccc(CCNC(=O)c2cc(=O)[nH]c3ccc(S(=O)(=O)N(CC)CC)cc23)cc1OCC	Pf growth 96h inconclusive, Pf growth 48h 14.7µM
Cc1cc(Br)ccc1NC(=O)c1coc(=O)c2ccccc12	none (no result: Pf growth 96h, Shiga inhibitor, Pf growth 48h, CHX counter)
Nc1nonc1-n1nnc(C(=O)N/N=C/c2ccoc2)c1CSc1ccc(Cl)cc1	none
